The values that follow come from PubChem BioAssay AID1347423 (Functional Genomics Laboratory (NCATS/FGL), 2020).

The whole screen tested about 52,000 sequences, of which about 210 (0.4%) were called active. Shown is part of a subset that was picked to be rich in actives. Values without a mark were called inactive.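 The calls were made as follows: active = gene whose silencing raises cell survival under the drug, median off-target-corrected z-score across its silencing RNAs 2 or more; inactive = the rest.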

The assay in a line: Resistance to Poly (ADP-Ribose) Polymerase inhibitor: Gene Identification via Genome-wide siRNA Screen. The conditions noted are these: mouse BRCA2 R2336H ES cells, olaparib, CellTiter-Glo viability; hits give high values. The method in brief:
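Genome-wide siRNA screen (3 siRNAs/gene, 20 nM) in mouse ES cells carrying hypomorphic BRCA2 R2336H; olaparib 500 nM added 48 h post-transfection, CellTiter-Glo viability 72 h later. Normalized to plate-median negative control; MAD z-scores, gene median, seed-adjusted.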
Regarding “CCAAGCAACACCACUCAUCTT against Centb2”, the z-score was -0.144.
The figure for GGCAAAGUGAUAUUUUCAATT against Slc6a12 is 1.85 (active); for GGAAUACUUAUAGCUGACUTT against Rdhe2 it is 0.32.
In the case of CCUGGAAAGACUCUCGGAGTT against Cln2, the z-score is -0.492.
Regarding GCGGCAGAUCUUCGAUUUCTT against 2610200G18Rik, the z-score was -0.616.
The figure for “GGUCAUUUCAAGUGCUAAGTT against D7Ertd680e” is 1.01.
The figure for GGAAGAAAUAGAUGAGAAUTT against Tnmd is 0.737.
The figure for GCCUAGACCAGAGAAAGGUTT against AW555464 is 0.139.
With CGUGCUUAAGAGUCCACUATT against H3f3a, the z-score is -1.43.
For CCAAGGGAAGAUUCAAAUUTT against D930031B21Rik the value was -1.19; for GGAGUCAAGUCCACAUACATT against Usp47, -0.927 (active); for “GGAUGUGGCUGCUUUGAAGTT against Wbscr27”, 0.123.
On to GGUUUCUCUCUACGCUAUGTT against Nrp2, for which the z-score is 1.81.
For GGCACAGAAAUUAUGUUCUTT against 1810012H11Rik, the z-score was -0.685.
Consider CGAACCUACAGAGCUCAUGTT against Rpl17, for which the z-score is -2.32.
The figure for GGAACAUUACCAUCAAGCUTT against Eif2s3x is -2.52; for GGCAACUUUGUUAUAUACATT against Sh2bp1 it is -0.76; for GUCAUCAAACUAGGUGCUGTT against Olfr584 it is 5.09 (active).
For GUUGAGGAUAACAUUGAACTT against MGC102419 the value was -0.623; for GGGAUCCGAAUUCUGACCATT against 2010305C02Rik, 1.23.
The figure for “GGACCAGGUAUUCAUGAUCTT against Sema3c” is 1.79; for CCAGUUACGUUAAAAGCUUTT against D1Bwg0491e it is 0.00475; for “GGUGAUGUCUCGGUACCCATT against Mvk” it is -0.664.
With CCCGGAACUUAACUCUGUATT against LOC381438, the z-score is -0.264.
For GGAGAAACUGAUGACAGUGTT against Plcb3 the value was 1.47 (active).
For GGUUGUUUAAACUCAGUUUTT against Slco4c1 the value was -1.83; for GGCACUCAGUAACUGCAUGTT against Gababrbp, -0.611.
The figure for CCACUGAAGUUUUCAUUCUTT against Olfr1055 is 0.663; for GCUAGAACAGCAAAAAAAATT against Scgb3a1 it is 0.00969; for “AACAGCAUCUUUGUGGUCCTT against Ins1” it is -0.451.
Consider “GGAACGAGACUCAUCUUCUTT against Cic”, for which the z-score was 1.35 (active).
As to GCUCUUCUCGCAUUCCUAUTT against Gpc2, the z-score is -0.68.
For the sequence GGACAGAGUUCGAUCGACUTT against BC021523, the z-score is -0.107.
The figure for GGCAUCCGUGUGUCUCUAGTT against 5730457F11Rik is -2.13 (active).
The figure for CGGUGAAAAACCUAUGUAUTT against 1700028P14Rik is 0.894.
The figure for GGACAAGGAUAGUAGUAAGTT against Adprt1 is 3.83 (active).
On to GCUACAAGCGAUAUAUUCCTT against Jak1, for which the z-score is 2.92 (active).
For CCAAGUUUUUAUGCAGAUATT against Pip5k1a the value was -1.31.
Consider GGAUCACUACCAUGAAAACTT against Bace1, for which the z-score was -0.551.
With “CCCAGGACUCAUGAUUACATT against Tas2r134”, the z-score was -1.
The figure for GCACACCCAAUGCUCUAAGTT against Mare is 0.284; for CAAAUUAUGAGUGAGAACCTT against Olfr340 it is -1.17.
For “GGGAGUUUAUUCAAAAGUGTT against Nrbp” the value was 0.522.
For CCCUAAAACCAAAUGUACATT against E130014J05Rik the value was 6.23 (active).
With CCGAAAUAAGGCUAGCUCATT against Rfxdc1, the z-score is 1.33.
For CUAGUAGGGUCAGAAUUUUTT against Olfr329 the value was 2.11; for GCUGAAAUACCACUCUCCGTT against Chl1, -1.28 (active).
For the sequence CCCUGAACGAAUAAUCGGCTT against Cbx3, the z-score was -0.637.
Regarding GGAGCCGAGUACAACAUCATT against Galgt1, the z-score was 0.763.
For CGGACAUUGUUCUGUUUUCTT against Por the value was 1.14; for GGUGUUUAAAGAUUUCGUUTT against Dhrs2, 0.996.
The figure for GCUUUAGAUACGUGAUUAGTT against 5830417C01Rik is -1.26; for GGCGAAUUAUUGAAAACGUTT against Actr8 it is 3.41 (active); for GGAAUUCAACUCAGAUAAGTT against C3 it is -0.52.
As to “GCAAUGCGACGUGCUCUAUTT against LOC330863”, the z-score is -0.895.
For GCUAGGAAGAGAGUGAUCUTT against Alg1 the value was -0.838.
Regarding GGAUGUGGACUCAAAGAAATT against 1110001E17Rik, the z-score is 1.9 (active).
As to GGUGGUCUAAGUCCUGACATT against Hmx1, the z-score is -0.564.
As for CGUAGCAAUCUUGGUUGCUTT against Hoxa3, the z-score is 0.734.
For GGUCCUUCCAUAGUGACGCTT against Igfbp7 the value was 0.24; for GGUUGGCCAUAUAAAGAGATT against Smarca3, 0.771 (active); for “GCGAACAGAAAAGACCAAUTT against Col4a5”, 1.11.
For GCACUUGGGUAAAAAACUCTT against Bcorl1 the value was 0.555; for GCCUGCUCUUGAAGGAUAATT against Ptpn9, 1.13 (active).
For GGACACUUAGCAGCAAAGGTT against Lsm7 the value was -1.42; for GGCCAUCGAACUCAAUCUCTT against 2810002D13Rik, 0.717; for GGCUGAAGCAGUCUGUUGCTT against Rpp14, -0.655.
For the sequence GCAAGCAGAUCUGAUAUCATT against 2700050F09Rik, the z-score is 4.76 (active).
For GGAAAACAGCUUUGAUUGGTT against E130009J12Rik the value was 1.42; for GGACCACCUAAGUUUAAGCTT against Pde6g, 2.55 (active).
For the sequence CAAACCCAUGUUCUAAAUGTT against Oog3, the z-score is 0.339.
Consider “GGAAGUAGAGACAGGAGGATT against AF119384”, for which the z-score was 1.25.
The figure for GCAAAACCUACUGCGUGGATT against 2410195B05Rik is 0.682; for GCCGUUUUAUUCACGUGAATT against 1810033M07Rik it is -0.105; for GGUGCAGUUUAAGAGAGAATT against C630016B22Rik it is 0.153.
The figure for GGCAUCUUCAAAUGACAUATT against Cic is 2.45 (active); for GGACCCAUGAGGUUAACUUTT against D15Ertd781e it is -1.18.
As to “GGACUUAUCGGUUAUCUUUTT against Nap1l2”, the z-score was 0.654.
For GGAAAGCUACUGUCAGAGUTT against Olfr473 the value was 0.453; for CCGUCACUAUACCCAAGUUTT against Olfr802, -3.11.
For GCCCUAGAACUUUUGAAUUTT against Dhx15 the value was -1.01; for GGCCUAUCUUCCCAGGAAATT against Mapk1, 1.76 (active).
Consider CGCAGACAGUUUGAGGCUGTT against 1700034P14Rik, for which the z-score is -0.696.
For “GGAUGAGCUCAAGAAGUCCTT against Snrpa” the value was -1.3.
For GGUUCUGAAGAUGGAGGUUTT against Ttbk1, the z-score was -1.25.
The figure for “GGCCAUUAACAGCAGUCUGTT against Kifc1” is -2.66; for “GGGCUAUAACCCUGAAGAUTT against Rarg” it is 1.67 (active); for “CGGACUCCUGACAUUAUAATT against Cd33” it is 0.735.
On to “GCUUACAUCCAAGCCGUCUTT against 4931440B09Rik”, for which the z-score was 1.71.
The figure for GCAUCAAAAUCGGUUUCUGTT against 4930526D03Rik is -0.28.
The figure for “CGAGGUGACCUACAAGAUUTT against AI481750” is 0.982.
For “GCAUUCAUGAAAGUGUUAGTT against Olfr164”, the z-score was 1.23.
For GUAUCAUACAAUGAUGUCCTT against Olfr176 the value was 0.628.
For GGAUACAUUAAUUGUUUGGTT against AW011752 the value was 0.68; for GGCUAGAGAAAUAGUGUUGTT against D6Ertd253e, -0.28; for GGUUCCAACAAUUGUAAAGTT against Chl1, 2.35 (active).
GGACUUGUGGCUGAAAACCTT against Slc22a7: the z-score was 0.176.
The figure for GGCAAUUGUUUUUAGAGAGTT against 2610510J17Rik is 0.946.
For CCCACUUAUAUAUGUAGUUTT against 2410187C16Rik the value was -0.391; for GCACGUAGUAAGAUGUUACTT against Rqcd1, 2.53 (active).
For GGAUGUCACAACAGUUAUGTT against Otog the value was 1.4; for GGAGGAAAAAAAGUGAAGATT against Zfp339, 0.689; for “GGAAAGUGUCACCAAGUUCTT against B230359F08Rik”, -0.0496.
On to GGACAUAAAAGACUUAAAGTT against Actr8, for which the z-score is 3.83 (active).
The figure for GGUGAUCUUCAAAUUGGAGTT against Zfp90 is -0.401.
